Inconclusive results are not listed. The source made the active and inactive calls. Unless noted, calls come from the whole dose curve; as a rule, active = well fitted curve in the direction sought with a large enough effect in the repeat runs; inconclusive = weak or mixed curves; inactive = no such curve, though single readings can be large; an effect the other way counts as inactive or inconclusive.
Legend:
[1] = qHTS assay to identify aromatase inhibitors - cell viability counter screen (AID 743084);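 note: cells stimulated with testosterone during compound exposure; nearly all actives have a fitted effect of over 55% in size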
[2] = target: Aryl hydrocarbon receptor (Homo sapiens) (UniProt P35869); assay: qHTS assay to identify small molecule that activate the aryl hydrocarbon receptor (AhR) signaling pathway (AID 743085);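 note: HG2L7.5c1 human HepG2 liver cells with stably integrated DRE-driven firefly reporter; series mostly up to about 70 µM; nearly all actives have a fitted effect of over 15% in size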
How it was run: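 Cell line HG2L7.5c1 (human hepatoma, 20× DRE-luc). Plated, 5 h 37C, compound/DMSO added, 24 h 37C. CellTiter-Fluor 30 min 37C → fluorescence; then ONE-Glo 30 min RT → luminescence.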

[3] = qHTS assay to identify small molecule that activate the aryl hydrocarbon receptor (AhR) signaling pathway - cell viability counter screen (AID 743086);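 note: HepG2 liver cells carrying the AhR DRE luciferase reporter; series mostly up to about 70 µM; nearly all actives have a fitted effect of over 45% in size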
How it was run: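 HepG2-AhR-luc (HG2L7.5c1) cells, 4000/well, treated 24 h at 37 C with compound; viability measured as CellTiter-Fluor fluorescence after 30 min in the same wells as the luciferase read.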

[4] = target: Peroxisome proliferator-activated receptor gamma (Homo sapiens) (UniProt P37231); assay: qHTS assay to identify small molecule agonists of the peroxisome proliferator-activated receptor gamma (PPARg) signaling pathway (AID 743094; active = well fitted activation curve with a large enough effect in the signal ratio in the repeat runs, not every such curve was filed as active; the % refers to the signal ratio)
How it was run: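 Beta-lactamase FRET fluorescence was the read-out after a 1 h room-temperature substrate step, following 17 h compound treatment at 37C of HEK293H cells expressing a UAS-driven bla reporter responsive to PPARg.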

[5] = qHTS assay to identify small molecule phospholipidosis (PLD) inducers (AID 1259344; active = well fitted curve in the direction sought with a large enough effect; an effect the other way counts as inactive or inconclusive)
How it was run: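 HepG2 cells, 900/well, treated with compound plus LipidTOX Red for 24 h at 37 C; amiodarone positive and DMSO negative controls. Fixed with paraformaldehyde/Hoechst, then high-content imaging scored LipidTOX pit count and integrated intensity per well and per cell.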
% is set by controls: 0 for no effect and ±100 for the full control effect.

Aryl hydrocarbon receptor (Homo sapiens), sequence (P35869 whole entry, looked up): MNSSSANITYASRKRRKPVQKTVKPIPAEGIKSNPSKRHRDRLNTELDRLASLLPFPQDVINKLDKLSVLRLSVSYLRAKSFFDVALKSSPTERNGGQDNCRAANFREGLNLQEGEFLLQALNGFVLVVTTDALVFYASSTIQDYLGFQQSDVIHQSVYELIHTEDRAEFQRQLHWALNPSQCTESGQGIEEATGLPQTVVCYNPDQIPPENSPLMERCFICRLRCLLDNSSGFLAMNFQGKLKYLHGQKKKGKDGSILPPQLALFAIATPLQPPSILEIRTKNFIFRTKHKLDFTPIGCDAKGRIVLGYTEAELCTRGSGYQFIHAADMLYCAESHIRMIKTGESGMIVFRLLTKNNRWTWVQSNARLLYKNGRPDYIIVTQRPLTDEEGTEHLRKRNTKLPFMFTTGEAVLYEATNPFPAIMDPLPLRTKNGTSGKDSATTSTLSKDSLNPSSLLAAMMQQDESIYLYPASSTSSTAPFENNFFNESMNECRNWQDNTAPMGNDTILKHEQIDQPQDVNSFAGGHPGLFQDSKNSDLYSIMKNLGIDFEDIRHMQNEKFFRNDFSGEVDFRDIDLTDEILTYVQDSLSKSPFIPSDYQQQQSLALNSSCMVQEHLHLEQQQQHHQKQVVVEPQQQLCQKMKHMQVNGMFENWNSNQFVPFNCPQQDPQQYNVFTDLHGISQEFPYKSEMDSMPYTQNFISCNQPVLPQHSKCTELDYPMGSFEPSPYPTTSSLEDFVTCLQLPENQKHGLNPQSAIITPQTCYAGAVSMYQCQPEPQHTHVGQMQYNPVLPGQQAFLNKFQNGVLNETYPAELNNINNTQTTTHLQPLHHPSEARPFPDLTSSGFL
Peroxisome proliferator-activated receptor gamma (Homo sapiens), sequence (P37231 whole entry, looked up): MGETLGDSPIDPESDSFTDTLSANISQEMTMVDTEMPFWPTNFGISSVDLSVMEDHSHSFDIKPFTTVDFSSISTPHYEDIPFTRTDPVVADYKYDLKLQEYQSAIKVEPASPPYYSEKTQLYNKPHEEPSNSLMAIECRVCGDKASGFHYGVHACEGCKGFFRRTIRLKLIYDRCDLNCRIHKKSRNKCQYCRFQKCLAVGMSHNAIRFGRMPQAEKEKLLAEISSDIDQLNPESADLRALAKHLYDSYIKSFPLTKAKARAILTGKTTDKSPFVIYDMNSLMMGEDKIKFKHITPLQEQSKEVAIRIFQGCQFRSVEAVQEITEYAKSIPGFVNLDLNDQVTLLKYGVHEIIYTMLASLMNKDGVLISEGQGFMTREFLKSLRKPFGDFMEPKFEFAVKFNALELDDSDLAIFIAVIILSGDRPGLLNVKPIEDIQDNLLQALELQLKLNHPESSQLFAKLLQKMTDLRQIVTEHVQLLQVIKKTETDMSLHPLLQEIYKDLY

Cc1onc(-c2ccccc2)c1C(=O)N[C@@H]1C(=O)N2[C@@H]1SC(C)(C)[C@@H]2C(=O)O
inactive: Potency [1] | Potency [2] | Potency [3] | Potency [4] | PLD induction [5] -3.09% [at 7.66 µM]

N[C@@H](C(=O)N[C@@H]1C(=O)N2C(C(=O)O)=C(CSc3cn[nH]n3)CS[C@H]12)c1ccc(O)cc1
inactive: Potency [1] | Potency [2] | Potency [3] | Potency [4] | Potency [5]

c1cnc2cc3c(cc2n1)[C@@H]1CNC[C@H]3C1
inactive: Potency [1] | Potency [2] | Potency [3] | Potency [4] | Potency [5]

CC(=O)O[C@H]1CC[C@@]2(C)C(=CC[C@H]3[C@@H]4CC[C@H](C(C)=O)[C@@]4(C)CC[C@@H]32)C1
inactive: Potency [1] | Potency [2] | Potency [3] | Potency [4] | PLD induction [5] 6.8% [at 7.66 µM]

CC1(C)C2CC[C@]3(C)[C@H](C(=O)C=C4[C@@H]5C[C@@](C)(C(=O)O)CC[C@]5(C)CC[C@]43C)[C@@]2(C)CC[C@@H]1O[C@H]1O[C@H](C(=O)O)[C@@H](O)[C@H](O)[C@H]1O[C@@H]1O[C@H](C(=O)O)[C@@H](O)[C@H](O)[C@H]1O (some centres not stated)
inactive: Potency [1] | Potency [2] | Potency [3] | PLD induction [5] 0.435% [at 7.66 µM]

CCCCCCCCCCCCCCCCCC(=O)[O][Al]
inactive: Potency [1] | Potency [2] | Potency [3] | Potency [5]

CCCCC(F)(F)[C@@]1(O)CC[C@H]2[C@@H](CC(=O)[C@@H]2CCCCCCC(=O)O)O1
inactive: Potency [1] | Potency [2] | Potency [3] | Potency [5]

NCCC[C@H](N)C(=O)O
inactive: Potency [1] | Potency [2] | Potency [3] | Potency [4] | Potency [5]

C/C(=C(\CCOC(=O)c1ccccc1)SS/C(CCOC(=O)c1ccccc1)=C(/C)N(C=O)Cc1cnc(C)nc1N)N(C=O)Cc1cnc(C)nc1N
inactive: Potency [1] | Potency [2] | Potency [3] | Potency [4] | Potency [5]

O=P(O)(O)OC(CO)CO
inactive: Potency [1] | Potency [2] | Potency [3] | Potency [4] | Potency [5]

CCCCCCCCCCCCCCCC(=O)OC[C@@H](NC(=O)C(Cl)Cl)[C@H](O)c1ccc([N+](=O)[O-])cc1
inactive: Potency [1] | Potency [2] | Potency [3] | Potency [4] | Potency [5]

Cn1nnnc1SCC1=C(C(=O)O)N2C(=O)[C@@H](NC(=O)[C@H](OC=O)c3ccccc3)[C@H]2SC1
inactive: Potency [1] | Potency [2] | Potency [3] | Potency [4] | Potency [5]

O=S(=O)(O)Oc1ccc(C(c2ccc(OS(=O)(=O)O)cc2)c2ccccn2)cc1
inactive: Potency [1] | Potency [2] | Potency [3] | Potency [4] | Potency [5]

CO[C@@H]1[C@@H](O[C@@H]2O[C@H](C)[C@@H](O[C@H]3C[C@@](C)(O)[C@@H](OC(=O)CC(C)C)[C@H](C)O3)[C@H](N(C)C)[C@H]2O)[C@@H](CC=O)C[C@@H](C)[C@@H](O)/C=C/C=C/C[C@@H](C)OC(=O)C[C@H]1O
inactive: Potency [1] | Potency [2] | Potency [3] | Potency [4] | Potency [5]

CN[C@@H]1[C@@H](O)[C@@H](O[C@@H]2[C@@H](O)[C@H](OC3OC(CN)=CCC3N)[C@@H](N)C[C@H]2N)OC[C@]1(C)O (some centres not stated)
inactive: Potency [1] | Potency [2] | Potency [3] | Potency [4] | Potency [5]

CO[C@H]1[C@@H](O)[C@H](N)[C@@H](O[C@H]2O[C@H]([C@H](C)N)CC[C@H]2N)[C@H](O)[C@@H]1N(C)C(=O)CN
inactive: Potency [1] | Potency [2] | Potency [3] | Potency [4] | Potency [5]

CCOC(=O)[C@H](CCc1ccccc1)N[C@H]1CCCN2CCC[C@@H](C(=O)O)N2C1=O
inactive: Potency [1] | Potency [2] | Potency [3] | Potency [4] | Potency [5]

OC[C@H]1O[C@@H](n2cnc3c2NC=NC[C@H]3O)C[C@@H]1O
inactive: Potency [1] | Potency [2] | Potency [3] | Potency [4] | Potency [5]

NCCCNCCCCNC(=O)C(O)NC(=O)CCCCCCN=C(N)N (configuration not stated)
inactive: Potency [1] | Potency [2] | Potency [3] | Potency [4] | PLD induction [5] -1.69% [at 7.66 µM]

CCCCCCCCCCCCCCCC(=O)O[C@@H]1[C@@H](O)[C@@H](O)[C@@H]([C@H](NC(=O)[C@@H]2C[C@@H](CCC)CN2C)[C@H](C)Cl)O[C@@H]1SC
inactive: Potency [1] | Potency [2] | Potency [3] | Potency [4] | Potency [5]

N[C@@H](C(=O)N[C@@H]1C(=O)N2C(C(=O)O)=C(Cl)CC[C@H]12)c1ccccc1
inactive: Potency [1] | Potency [2] | Potency [3] | Potency [4] | Potency [5]

N[C@H](CCC(=O)O)C(=O)O
inactive: Potency [1] | Potency [2] | Potency [3] | Potency [4] | PLD induction [5] 0.563% [at 7.66 µM]

CC(C)(C)CC(=O)OCC(=O)[C@@]12OC(C)(C)O[C@@H]1C[C@H]1[C@@H]3CCC4=CC(=O)C=C[C@]4(C)[C@@]3(F)[C@@H](O)C[C@@]12C
inactive: Potency [1] | Potency [2] | Potency [3] | Potency [4] | Potency [5]
